# In PubChem BioAssay (NCI):
# “And” between values parts separate entries of the source, which are not always exact repeats. Equal entries are not always repeated. The panel holds about 83,000 compounds, 20% with a hit somewhere; the sample as a whole holds those more often.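 Percent growth is the endpoint: 0 to 100 indicates growth inhibition (40 means 60% inhibition), 0 means no net growth, and negative values indicate cell death.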 Unmarked numbers belong to inactive results. The source made the active and inactive calls. The calls were made as follows: active = growth percent below 10; inactive = the rest.
# Columns and labels:
# Assay in all cases: NCI-60 one-dose screen, 48 h (100 = growth as untreated, 0 = no growth, -100 = all killed)
# Conditions in all cases: 10 µM unless noted
# NCI-H23 lung = test system: NCI-H23 lung
# NCI-H226 lung = test system: NCI-H226 lung
# NCI-H322M lung = test system: NCI-H322M lung
# HOP-62 NSCLC = test system: HOP-62 NSCLC
# NCI-H460 lung = test system: NCI-H460 lung
# HOP-92 NSCLC = test system: HOP-92 NSCLC
# NCI-H522 lung = test system: NCI-H522 lung
# A549/ATCC NSCLC = test system: A549/ATCC NSCLC
# 786-0 renal = test system: 786-0 renal
# COLO 205 colon = test system: COLO 205 colon
# DU-145 prostate = test system: DU-145 prostate
# K-562 leukemia = test system: K-562 leukemia
# MALME-3M melanoma = test system: MALME-3M melanoma
# MDA-MB-231 breast = test system: MDA-MB-231 breast
# RXF 393 renal = test system: RXF 393 renal
# SF-268 CNS = test system: SF-268 CNS
# SF-295 CNS = test system: SF-295 CNS
# UACC-257 melanoma = test system: UACC-257 melanoma
# M14 melanoma = test system: M14 melanoma
# SF-539 CNS = test system: SF-539 CNS
Compound,growth (NCI-H23 lung),growth (NCI-H226 lung),growth (NCI-H322M lung),growth (HOP-62 NSCLC),growth (NCI-H460 lung),growth (HOP-92 NSCLC),growth (NCI-H522 lung),growth (A549/ATCC NSCLC),growth (786-0 renal),growth (COLO 205 colon),growth (DU-145 prostate),growth (K-562 leukemia),growth (MALME-3M melanoma),growth (MDA-MB-231 breast),growth (RXF 393 renal),growth (SF-268 CNS),growth (SF-295 CNS),growth (UACC-257 melanoma),growth (M14 melanoma),growth (SF-539 CNS)
N#CCc1ccc(CC#N)cc1,103%,90.4%,107%,88.4%,101%,3.82% (active),91.5%,82.1%,97.5%,111%,116%,95.5%,118%,96.7%,106%,105%,100%,89%,98.1%,–
O=[N+]([O-])c1ccc2scc3c4ccccc4nc-3c2c1,30.7%,-32.4% (active),58.1%,2.95% (active),42.7%,-61.8% (active),-88.8% (active),18.9%,-82.9% (active),-55.6% (active),-7.89% (active),3.96% (active),-45% (active),-76.1% (active),-96.8% (active),-0.718% (active),84.7%,-59.9% (active),-54.8% (active),-45% (active)
O=S(=O)(F)c1cccc(Cl)c1C[P+](c1ccccc1)(c1ccccc1)c1ccccc1,108%,93.4%,97.9%,93.3%,106%,91.3%,88.8%,93.9%,104%,99.9%,109%,77.2%,90.4%,98.6%,–,105%,92.3%,89.7%,102%,103%
O=C(O)C(O)c1ccc(Cl)cc1 (stereo not drawn),99.1% and 107%,97% and 103%,101% and 118%,107%,106% and 114%,112%,100% and 88.1%,107% and 95.6%,97.6% and 96.7%,106% and 116%,112% and 109%,118%,110% and 102%,96.8% and 119%,88.5% and 122%,110% and 101%,101% and 116%,109% and 91.8%,99.9% and 104%,97.5% and 118%
O=C/C=C/c1ccco1,101%,107%,111%,94.7%,111%,94.3%,92%,85.6%,100%,115%,108%,88.8%,98.8%,99.4%,119%,102%,99.9%,–,102%,100%
O=C(O)c1ccc(=O)[nH]c1,88.5% and 105%,96.3% and 89.5%,108% and 105%,98.8% and 85.9%,111% and 104%,100%,101% and 99.9%,87.7%,96.7% and 99.6%,98.3% and 98.9%,114% and 111%,102% and 89.2%,109% and 104%,102% and 104%,–,101% and 104%,113% and 96.2%,–,–,89.5% and 98.2%
CCC1(CCSC#N)C(=O)NC(=O)NC1=O,91.5%,104%,97.9%,94.9%,107%,85.8%,109%,106%,93.5%,108%,106%,86.5%,86.2%,106%,117%,97.2%,100%,98.9%,94.6%,94.9%
Cc1ccc(P(=O)(O)O)cc1,108%,99.2%,111%,120%,108%,120%,101%,102%,103%,126%,116%,98.9%,96%,98.6%,98.8%,109%,100%,103%,104%,94.2%
CC1(C)C=Cc2c(ccc3c2[N+]([O-])=C2C3=C[C@@]34NC(=O)[C@]5(CCCN5C3=O)C[C@@H]4C2(C)C)O1,63.2%,84.5%,67.5%,54.5%,26.9%,73.4%,25.6%,54.7%,42.1%,35.2%,43.3%,9.2% (active),82.9%,48.5%,32.8%,53.7%,52.2%,68.9%,61.6%,51.2%
C/C(=C\c1ccn(-c2ccc(N)cc2F)n1)[C@@H]1C[C@@H]2O[C@]2(C)CCC[C@H](C)[C@H](O)[C@@H](C)C(=O)C(C)(C)[C@@H](O)CC(=O)O1,25.2%,35.6%,15.5%,36.4%,11%,49%,10.2%,22.5%,18.1%,-5.18% (active),-19.4% (active),11.8%,30.9%,20.8%,-7.39% (active),29.7%,8.62% (active),56.3%,-5.99% (active),-4.08% (active)
O=C1c2ccccc2C(=O)N1N1CC1c1ccccc1 (stereo not drawn),96.3%,102%,92.5%,111%,111%,–,85.9%,98.8%,98.9%,101%,109%,97.7%,91.9%,118%,107%,104%,104%,101%,100%,102%
N#CCC(=O)c1ccccc1,97.7%,97.9%,96.6%,101%,96.9%,86.8%,102%,–,107%,101%,98.5%,84.5%,102%,104%,108%,94.1%,101%,–,111%,111%
NC1CN2CCC1CC2 (stereo not drawn),98.7%,101%,96.5%,101%,109%,77.7%,97.9%,105%,89.4%,104%,–,87.6%,105%,98.3%,103%,97.2%,95.9%,101%,97.8%,95.6%
CNC(=O)CCl,101%,90.9%,102%,98.5%,107%,93.7%,106%,96.3%,–,108%,114%,121%,92.5%,–,110%,104%,105%,92.5%,105%,102%
